Test results published in PubChem BioAssay AID1159580 (chemical genetic matrix, 2015).
“And” between values parts separate entries of the source, which are not always exact repeats. Equal entries are not always repeated. Hit rate of the full screen: of about 5,500 compounds, about 2,000 (36%) were called active. Not shown: some 18% with an inconclusive outcome. Cut-off read from the data, not from the text of the source: active = normalized growth mostly below about 0.91 (no sharp cut-off); inconclusive = no clear call, values can overlap the other calls; inactive = mostly above about 0.92. The list shows a part of the results.

Test: chemical genetic growth profiling, strain panel (AID 1159580);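 note: tested at 20 µM; growth read once vehicle control cultures reached saturation at 30 °C; 1 = growth at the plate median or of vehicle wells; lower values mean less growth of the strain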
Settings: S. cerevisiae deletion strains, growth OD

Measured: normalized growth

CCC(C)[C@H]1O[C@]2(C=C[C@@H]1C)C[C@@H]1C[C@@H](C/C=C(\C)[C@@H](OC3C[C@H](OC)C(O[C@H]4C[C@H](OC)[C@@H](O)[C@H](C)O4)[C@H](C)O3)[C@@H](C)/C=C/C=C3\CO[C@@H]4[C@H](O)C(C)=C[C@@H](C(=O)O1)[C@]34O)O2 (some centres not stated)
0.865 (active) and 0.98 (inactive): locus YHR030C, strain SLT2, stronger effect = lower value
inactive: locus YAL021C, strain ccr4, stronger effect = lower value 0.919 | locus YAL026C, strain drs2, stronger effect = lower value 0.954 | locus YAL030W, strain snc1, stronger effect = lower value 0.984 | locus YBL061C, strain skt5, stronger effect = lower value 0.964 | locus YBR171W, strain sec66, stronger effect = lower value 1 | locus YBR229C, strain ROT2, stronger effect = lower value 0.997 | locus YBR231C, strain swc5, stronger effect = lower value 0.947 | locus YCL061C, strain MRC1, stronger effect = lower value 0.976 | locus YCR088W, strain abp1, stronger effect = lower value 0.981 | locus YDL005C, strain med2, stronger effect = lower value 0.971 | locus YDL040C, strain nat1, stronger effect = lower value 0.983 | locus YDL101C, strain DUN1, stronger effect = lower value 0.933 | locus YDL185W, strain tfp1, stronger effect = lower value 1.02 | locus YDR001C, strain nth1, stronger effect = lower value 0.996 | locus YDR069C, strain doa4, stronger effect = lower value 1.02 | locus YDR101C, strain arx1, stronger effect = lower value 0.959 | locus YDR159W, strain sac3, stronger effect = lower value 0.915 | locus YDR297W, strain sur2, stronger effect = lower value 0.989 | locus YDR334W, strain swr1, stronger effect = lower value 0.982 | locus YDR335W, strain msn5, stronger effect = lower value 0.996 | locus YDR392W, strain spt3, stronger effect = lower value 0.855 | locus YEL003W, strain gim4, stronger effect = lower value 0.928 | locus YEL037C, strain rad23, stronger effect = lower value 0.973 | locus YEL061C, strain CIN8 (second series), stronger effect = lower value 0.973 | locus YEL061C, strain CIN8, stronger effect = lower value 0.933 | locus YER015W, strain faa2, stronger effect = lower value 0.957 | locus YER110C, stronger effect = lower value 1.03 | locus YER111C, strain swi4, stronger effect = lower value 0.997 | locus YER155C, strain BEM2 (second series), stronger effect = lower value 1.07 | locus YER155C, strain BEM2, stronger effect = lower value 0.966 | locus YER167W, strain BCK2, stronger effect = lower value 0.913 | locus YFR010W, strain ubp6, stronger effect = lower value 1 | locus YGL078C, strain dbp3, stronger effect = lower value 1.01 | locus YGL167C, strain pmr1, stronger effect = lower value 1.01 | locus YGL173C, strain kem1, stronger effect = lower value 0.967 | locus YGL227W, strain vid30, stronger effect = lower value 1 | locus YGL240W, strain doc1, stronger effect = lower value 1.06 | locus YGR135W, strain pre9, stronger effect = lower value 1.03 | locus YGR252W, strain gcn5, stronger effect = lower value 0.939 | locus YHR013C, strain ard1, stronger effect = lower value 0.847 | locus YHR027C, strain rpn1, stronger effect = lower value 0.977 | locus YHR079C, strain IRE1, stronger effect = lower value 0.966 | locus YHR094C, strain hxt1, stronger effect = lower value 1.01 | locus YHR200W, strain rpn10, stronger effect = lower value 1.01 | locus YIL073C, strain SPO22, stronger effect = lower value 0.817 | locus YIL125W, strain kgd1, stronger effect = lower value 0.994 | locus YJL092W, strain hpr5, stronger effect = lower value 0.967 | locus YJL115W, strain asf1, stronger effect = lower value 1 | locus YJL129C, strain trk1, stronger effect = lower value 0.955 | locus YJL134W, strain LCB3, stronger effect = lower value 1.01 | locus YJL154C, strain vps35, stronger effect = lower value 1 | locus YJL166W, strain qcr8, stronger effect = lower value 0.916 | locus YJL168C, strain set2, stronger effect = lower value 1.02 | locus YJL187C, strain SWE1, stronger effect = lower value 0.951
0.722 (active) and 0.976 (inactive): locus YJL095W, strain BCK1, stronger effect = lower value
active: locus YAL013W, strain DEP1, stronger effect = lower value 0.804 | locus YBR009C, strain hhf1, stronger effect = lower value 0.809 | locus YBR021W, strain FUR4, stronger effect = lower value 0.838 | locus YBR023C, strain chs3, stronger effect = lower value 0.889 | locus YBR279W, strain paf1, stronger effect = lower value 0.882 | locus YCL011C, strain gbp2, stronger effect = lower value 0.817 | locus YCL016C, strain dcc1, stronger effect = lower value 0.86 | locus YCL029C, strain bik1, stronger effect = lower value 0.889 | locus YCL069W, strain vba3, stronger effect = lower value 0.898 | locus YDL035C, strain GPR1, stronger effect = lower value 0.847 | locus YDL074C, strain BRE1, stronger effect = lower value 0.669 | locus YDL134C, strain PPH21, stronger effect = lower value 0.853 | locus YDL192W, strain arf1, stronger effect = lower value 0.847 | locus YDR137W, strain rgp1, stronger effect = lower value 0.499 | locus YDR162C, strain NBP2, stronger effect = lower value 0.769 | locus YDR195W, strain ref2 1.32 [resistant] | locus YDR318W, strain mcm21, stronger effect = lower value 0.853 | locus YDR388W, stronger effect = lower value 0.857 | locus YDR502C, strain sam2, stronger effect = lower value 0.841 | locus YER016W, strain bim1, stronger effect = lower value 0.911 | locus YGL086W, strain mad1, stronger effect = lower value 0.8 | locus YGL248W, strain PDE1, stronger effect = lower value 0.797 | locus YGL253W, strain hxk2, stronger effect = lower value 0.743 | locus YHR079C, strain IRE1 (second series), stronger effect = lower value 0.87 | locus YHR129C, strain ARP1, stronger effect = lower value 0.814 | locus YHR142W, strain chs7, stronger effect = lower value 0.864 | locus YIL066C, strain RNR3, stronger effect = lower value 0.742 | locus YIR030C, strain dcg1, stronger effect = lower value 0.904 | locus YJL095W, strain BCK1 (second series), stronger effect = lower value 0.891 | locus YJL164C, strain tpk1, stronger effect = lower value 0.795 | locus YJL187C, strain SWE1 (second series), stronger effect = lower value 0.791
